PMK inhibit = S. pneumoniae PMK inhibitors, primary screen, biochemical, mevalonate pathway, pilot trial included. inhibition, % at 10 µM. hit rate 0.49% among 65,000. purified PMK, PK/LDH-coupled NADH absorbance 340 nm. AID 539, 2006;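 active = top-ranked compounds by inhibition in the single 10 µM screen, taking a fixed number of the strongest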;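 note: 0% = full reaction with DMSO carrier and 100% = background rate without enzyme reaction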
NADH coupling = inhibitors of PK/LDH coupling enzymes, profiling panel, artefact control, biochemical, MLSMR library | coupled PK/LDH NADH assays, four targets | IC50, µM (titrated, usually from 10 µM), for the others: at the highest dose inhibition | hit rate 0.02% among 65,000 | AID 774, 2007;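 active = single-dose screening hits from any of four coupled enzyme assays that gave an IC50 when retested across doses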;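 note: the DPM-DC format reads NADH fluorescence rather than 340 nm absorbance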
Autofluor 339 = intrinsic fluorescence of library compounds, ex339/em460 – biochemical, MLSMR library, data from DPM-DC assay, artefact control, profiling panel | hit rate 5.5% among 65,000 | fluorescence fold increase at 10 µM | compound autofluorescence, ex339/em460 nm, NADH buffer; stronger effect = higher value; 1 = no-compound wells, NADH background;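 active = at 10 µM, mean starting fluorescence two-fold or more over control wells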;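 note: signal is the first read of a kinetic run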
Spn MK inh = S. pneumoniae MK inhibitors, primary screen, biochemical, PK/LDH-coupled NADH absorbance; mevalonate kinase [Streptococcus pneumoniae D39]; hit rate 0.48% among 65,000; inhibition, % at 10 µM; purified MK, PK/LDH-coupled NADH absorbance 340 nm;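 active = ranked among the strongest by inhibition in the single 10 µM screen, a fixed top-ranked set picked for dose follow-up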
Abs 340nm = compound light absorbance at 340 nm, profiling panel, artefact control, biochemical, MLSMR library, data from PS, PMK, MK assays | 65,000 tested, under 10 active | AID 708, 2007 | compound absorbance at 340 nm, fold over control | fold change at 10 µM;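 active = at 10 µM dose, initial 340 nm absorbance at least 2 fold that of control wells; inactive = change under 2 fold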;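 note: initial absorbance extrapolated from kinetic A340 decline of NADH oxidation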
DPM-DC inhibit = S. pneumoniae DPM-DC inhibitors, primary screen, biochemical, PK/LDH-coupled NADH fluorescence; AID 556, 2006; hit rate 0.49% among 65,000; purified DPM-DC; calls only at 10 µM;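 active = the 320 compounds with the highest percent inhibition in the single-dose primary screen, excluding strongly autofluorescent ones, cut at about 32% in these data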;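 note: kinetic rate of NADH fluorescence loss reporting ADP formed by the decarboxylase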
An asterisk follows results filed as active; i = inactive; x = not tested or not shown; + = active, no number. Shown are actives, neighbours in structure and some others; about 6.8% of the full set was active somewhere.

SMILES	PMK inhibit	NADH coupling	Autofluor 339	Spn MK inh	Abs 340nm	DPM-DC inhibit
N#Cc1cc2c(nc1SCc1ccncc1)CCC2	8.0	10.0%	1.1	14.0	1.05	i
CC(=O)Nc1c(O)n(C)c2ccccc12	+	8.0%	0.99	11.0	0.98	i
Nc1ncnc2oc(-c3ccco3)c(-c3ccco3)c12	3.0	6.0%	2.4*	15.0	1.02	x
COc1ccc(OC)c(C(=O)CSc2nnc(-c3cccnc3)n2C)c1	1.0	3.0%	1.17	8.0	1.04	i
CCOC(=O)N1CCC(N2C(=O)c3ccccc3C2Nc2ccc3c(C)cc(=O)oc3c2)CC1 (centres undefined)	10.0	3.0%	2.48*	4.0	1.06	x
Cn1c2ccccc2c2c(C(=O)O)cn(C3CCCC3)c(=O)c21	2.0	6.0%	2.13*	10.0	1.01	x
O=c1c(-c2nc3ccccc3o2)c2oc3ccccc3n2c2ccccc12	7.0	4.0%	4.96*	0.0	1.15	x
Cc1sc2c(c1C)c(=O)n(-c1ccccc1)c1nnc(C)n21	0.0	0.0%	1.08	0.0	1.06	i
CCOC(=O)c1sc2nc(C)cc(C)c2c1N	8.0	4.0%	2.4*	6.0	1.02	x
Cc1cc(C)c2c(N)c(C(=O)NCc3ccco3)sc2n1	4.0	10.0%	2.14*	15.0	1.12	x
O=C1C2C3C=CC(O3)C2C(=O)N1CC(O)c1ccccc1 (centres undefined)	5.0	6.0%	1.1	4.0	1.05	i
COc1ccc2c(c1)CCc1cc(C(=O)N3CCN(c4ccc(N5CCOCC5)nn4)CC3)sc1-2	11.0	6.0%	2.46*	15.0	1.02	x
CC1CN(c2oc(-c3cccs3)nc2C#N)CC(C)O1 (centres undefined)	14.0	7.0%	2.38*	0.0	1.07	x
COc1ccc(NC(=O)c2nnn(Cc3ccc(SC)cc3)c2N)c(OC)c1	0.0	29.0%	1.52	11.0	1.06	+
Cc1ccc(OCCNC(=O)c2ccco2)cc1C	6.0	3.0%	1.12	2.0	1.01	i
O=C(CN1C(=O)NC2(CCCc3ccccc32)C1=O)N1CCN(C(=O)c2ccco2)CC1 (centres undefined)	7.0	3.0%	1.11	3.0	1	i
Cc1ccnc(N2CCC(C(=O)Nc3ccc(Oc4ccccc4)cc3)CC2)n1	29.0*	10.0%	1.22	0.0	1	i
Cc1ccsc1C1NC(=O)c2ccccc2N1 (centres undefined)	0.0	1.0%	1.94	1.0	1.07	x
Cc1cc(F)c(F)c(C(=O)N2CCN(C)CC2)c1Cl	0.0	0.0%	1.1	0.0	1.02	i
CCOC(=O)C1CCN(Cc2ccc(F)c(Br)c2)CC1	9.0	6.0%	0.98	51.0*	1	i
Cc1noc2nc(-c3cccs3)cc(-c3nnc4n3CCCCC4)c12	11.0	6.0%	2.07*	0.0	1.17	x
COc1ccc(-c2nn(CC(=O)N(C)C)c(=O)c3ccccc23)cc1	7.0	8.0%	1.13	12.0	1.02	i
CCC(C)(C)n1nnnc1C(c1cc2cc(C)ccc2[nH]c1=O)N1CCCC1 (centres undefined)	11.0	7.0%	1.42	15.0	1.03	i
COc1ccc(NC(=O)CC2C(=O)N(c3cccc(OC)c3)C(=O)N2C2CCCCC2)cc1 (centres undefined)	5.0	4.0%	1.15	7.0	0.96	i
CCOC(=O)N1CCC(NC(=O)c2cnc3n(c2=O)CCS3)CC1	0.0	2.0%	1.08	5.0	1.01	i
CCN(CC)c1ccc2c(Cl)c(Br)c(=O)oc2c1	0.0	1.0%	1.54	4.0	1.02	i
CCOc1ccc(-c2cc(C(=O)N3CCN(C)CC3)c3ccccc3n2)cc1	9.0	5.0%	5.16*	0.0	1.08	x
